Results with a measured potency or affinity are listed apart.
How the values were obtained:
[1] = tested on: Klebsiella pneumoniae; details: Concentration 32 ug.mL-1;; ASSAY_TEST Inhibition of Bacterial Growth; detection method Absorption (OD600); MEDIA CAMHB; plate type 384well; NBS; CORNING #3640; time 18 hr
[2] = tested on: Candida albicans; details: Concentration 32 ug.mL-1; ASSAY_TEST Inhibition of Fungal Growth; detection method Absorption (OD530)
[3] = tested on: Cryptococcus neoformans; details: Concentration 32 ug.mL-1; ASSAY_TEST Inhibition of Fungal Growth; detection method Resazurin; Absorption (OD600-OD570); plate type 384well; NBS; CORNING #3640

SMILES | Inhibition [1] [%] | Inhibition [2] [%] | Inhibition [3] [%]
CSc1cccc(NC(=O)Cn2nc3c(N4CCCC4)nccn3c2=O)c1 | 1.74 | 3.86 | -5.38
COc1ccccc1N1CCN(C(=O)CSc2nc3ccccc3n3cnnc23)CC1 | 8.29 | 2.74 | -5.08
CSc1cccc(NC(=O)Cn2nc3c(SC4CCCCC4)nccn3c2=O)c1 | 1.73 | -2.6 | -1.74
Cc1ccc(Oc2nccn3c(=O)n(CC(=O)Nc4ccc(Br)cc4)nc23)cc1 | 6.74 | 10.23 | -16.67
NC(=O)CSc1nnc2c(=O)n(-c3ccc(F)cc3)ccn12 | 0.07 | 2.37 | -6.51
O=C(CSc1nnc2c(=O)n(-c3ccccc3)ccn12)Nc1ccc(Br)cc1F | 1.03 | 2.95 | -12.46
COc1ccc(NC(=O)Cn2nc3c4cc(-c5ccc(OC)cc5)nn4ccn3c2=O)cc1 | 12.45 | 2.73 | -13.09
O=c1n(Cc2ccc3c(c2)OCO3)nc2ccc(-c3ccccc3)nn12 | 13.28 | 2.43 | -7.16
O=C(CSc1nnc2c(=O)n(-c3ccccc3)ccn12)Nc1ccc2c(c1)OCCO2 | 7.64 | 0.98 | -23.79
Cc1cc2nn(CC(=O)Nc3ccc(Cl)cc3)c(=O)n2c(Nc2ccc(F)c(C)c2)n1 | 19.07 | 3.54 | -11.52
Cc1ccc(-c2ccc3nn(Cc4ccc5c(c4)OCO5)c(=O)n3n2)cc1C | 2.14 | 1.11 | -18.91
Cc1ccccc1Oc1nc2ccccc2n2c(=O)n(CC(=O)Nc3cccc(C(F)(F)F)c3)nc12 | 12.65 | 1.53 | -23.54
O=c1n(Cc2cccc(C(F)(F)F)c2)nc2ccc(S(=O)(=O)N3CCCC3)cn12 | 10.57 | 0.2 | -10.53
Cc1ccc(NC(=O)Cn2nc3ccc(SCc4ccc(Cl)cc4)nn3c2=O)cc1C | 8.36 | 3.97 | -21.31
Cc1cc2nn(CC(=O)Nc3ccc(F)c(F)c3)c(=O)n2c(Nc2ccc(C)c(F)c2)n1 | 13.08 | 3.82 | -7.92
CCCCn1c(=O)c2sccc2n2c(CCC(=O)NCCC34CC5CC(CC(C5)C3)C4)nnc12 | 8.76 | -0.35 | -18.41
CCC(C)NC(=O)CSc1nnc2c(=O)n(Cc3ccc(F)cc3)ccn12 (stereo not given) | 6.96 | 1.05 | -22.53
CCOC(=O)c1ccc(NC(=O)Cn2nc3ccc(C(=O)Nc4cccc(C)c4)cn3c2=O)cc1 | 6.83 | 1.34 | -36.79
Cc1cc2nn(CC(=O)Nc3cc(F)ccc3F)c(=O)n2c(Nc2ccc(F)c(C)c2)n1 | 12.97 | 1.83 | -3.72
COc1cccc(CNC(=O)Cn2nc3c4cc(-c5cc(C)ccc5C)nn4ccn3c2=O)c1OC | 6.77 | -1.47 | -13.57

SMILES | Inhibition [1] [%] | Inhibition [2] [%] | Inhibition [3] [%]
CCCCOc1ccc(-c2cc3c4nnc(SCC(=O)Nc5c(C)cccc5CC)n4ccn3n2)cc1 | -16.94 | -2.13 | -12.87
COc1cccc(-n2ccn3c(SCc4c(F)cccc4Cl)nnc3c2=O)c1 | 6.32 | 2.64 | -10.15
O=C(Cn1nc2c(N3CCOCC3)nccn2c1=O)Nc1cc(C(F)(F)F)ccc1Cl | 12.08 | 2.84 | -4.39
COC(=O)c1cccc(NC(=O)Cn2nc3c(SCc4ccc(Cl)cc4)nccn3c2=O)c1 | 6.22 | 27.78 | -15.7
COc1cc(NC(=O)CSc2nnc3c(=O)n(-c4ccc(C)c(C)c4)ccn23)cc(OC)c1 | 2.77 | 1.66 | -9.37
Cc1ccc(Oc2nccn3c(=O)n(CC(=O)Nc4ccc(C)cc4Cl)nc23)cc1 | 4.57 | 3.92 | -3.03
Cc1cc2nn(CC(=O)Nc3ccc(F)c(F)c3)c(=O)n2c(Nc2ccc(F)c(C)c2)n1 | 10.55 | 1.57 | -7.1
Cc1cc(C)cc(NC(=O)Cn2nc3ccc(SCc4ccc(Cl)cc4)nn3c2=O)c1 | -2.52 | 46.75 | -25.54
Cc1ccccc1CN(c1cccc(F)c1)S(=O)(=O)c1ccc2nncn2c1 | 6.25 | 3.9 | -4.05
COc1cccc(-n2ccn3c(SCc4cccc(F)c4)nnc3c2=O)c1 | 9.47 | 1.25 | -9.96
Cc1oc(-c2cccc(Cl)c2)nc1CSc1nc2ccccc2n2c(C)nnc12 | 5.28 | 6.15 | -6.37
COC(=O)c1ccc(NC(=O)Cn2nc3c4cc(-c5ccc(Cl)cc5)nn4ccn3c2=O)cc1 | 10.1 | 2.64 | -4.53
CCCCn1c(=O)c2sccc2n2c(=O)n(CC(=O)c3ccc(OC)c(OC)c3)nc12 | 19.59 | -0.04 | -27.81
COc1ccc(CNC(=O)Cn2nc3c4cc(-c5ccc(Cl)cc5)nn4ccn3c2=O)cc1 | 11.83 | 1.19 | -27.86
CCCCOc1ccc(-c2cc3c4nnc(SCC(=O)NCc5ccc(C)cc5)n4ccn3n2)cc1 | 3.76 | 12.04 | -14.64
Cc1ccc(CNC(=O)Cn2nc3c(Sc4ccc(C)cc4C)nccn3c2=O)cc1 | 3.93 | 2.64 | -16.78
Cc1ccc(NC(=O)Cn2nc3ccc(-c4ccc(Cl)cc4)nn3c2=O)cc1 | 3.71 | 1.61 | -4.05
COc1cccc(-n2ccn3c(SCC(=O)Nc4ccc(Br)cc4)nnc3c2=O)c1 | -3.95 | 5.78 | -9.82
COc1ccc(NC(=O)Cn2nc3c(N4CCCC4)nccn3c2=O)cc1Cl | 15.87 | 1.28 | -15.33
CC(C)c1nnc2c(=O)n(CC(=O)Nc3ccc(Cl)c(Cl)c3)c3ccccc3n12 | 5.02 | 3.27 | -9.31

SMILES | Inhibition [1] [%] | Inhibition [2] [%] | Inhibition [3] [%]
CCc1ccccc1Sc1nccn2c(=O)n(CC(=O)N3CCN(c4ccccc4)CC3)nc12 | -1.73 | 3.92 | -19.52
COC(=O)c1ccccc1NC(=O)Cn1nc2c3sc(N4CCCC4)nc3ncn2c1=O | 7.53 | 3.62 | -7.62
O=C1CCCN1c1ccc(Cn2nc3ccc(-c4ccccc4)nn3c2=O)cc1 | 10.51 | -0.02 | -12.26
Cc1cc2nn(CC(=O)Nc3ccc(F)cc3C)c(=O)n2c(Nc2ccc(F)cc2)n1 | 7.08 | 9.27 | -2.95
C=Cc1ccc(CSc2nnc3c(=O)n(-c4ccc(Br)cc4)ccn23)cc1 | 3.16 | 0.16 | -7.54
Cc1ccc(-n2ccn3c(SC(C)C(=O)Nc4ccc5c(c4)OCCO5)nnc3c2=O)cc1C (stereo not given) | 15.49 | 0.29 | -6.97
Cc1cccc(C)c1NC(=O)Cn1c(=O)c2nnc(C(C)C)n2c2ccccc21 | 1.46 | 4.52 | -19.69
Cc1nnc2ccc(S(=O)(=O)N(Cc3ccc(Cl)cc3)c3cccc(F)c3)cn12 | 9.13 | 3.61 | -11.42
O=C(Cn1nc2c(Sc3cccc(F)c3)nccn2c1=O)Nc1cccc(Br)c1 | 7.1 | -0.26 | -2.48
CCc1nnc2c(=O)n(CC(=O)Nc3ccc(C#N)cc3)c3ccccc3n12 | 5.17 | 10.64 | -24.76
Cc1nnc2c(S(=O)(=O)N(Cc3cccc(F)c3)c3cccc(F)c3)cccn12 | 14.45 | 2.41 | -6.64
COc1ccc(OC)c(NC(=O)Cn2nc3c4c5c(sc4ncn3c2=O)CCCC5)c1 | 8.89 | 0.7 | -30.54
CCc1nnc2c(S(=O)(=O)N(Cc3cccc(F)c3)c3cccc(C)c3)cccn12 | 4.33 | 0.97 | -1.17
O=C(Cn1nc2c(N3CCOCC3)nccn2c1=O)Nc1ccc(Br)cc1F | 9.99 | 1.73 | -5.04
O=c1c2nn(Cc3cccc(F)c3)c(=O)n2ccn1-c1ccccc1 | 3.5 | 1.62 | -10.61
COc1ccc(NC(=O)c2ccc3nn(CC(=O)Nc4cccc(OC)c4)c(=O)n3c2)cc1 | 8.13 | 4.49 | -9.24
COc1ccc(NC(=O)Cn2nc3c(Sc4ccccc4)nc4ccccc4n3c2=O)cc1Cl | 5.63 | 1.75 | -17.25
CCc1ccccc1Sc1nccn2c(=O)n(CC(=O)Nc3cc(C)ccc3C)nc12 | 13.72 | 1.62 | -13.69
COc1ccc(Cl)cc1NC(=O)Cn1nc2c(Sc3ccc(C)cc3C)nccn2c1=O | 5.33 | 2.63 | -21.72
Cc1ccc(-c2ccc3nn(CC(=O)N4CCN(c5ccccc5F)CC4)c(=O)n3n2)cc1C | 9.79 | 0.84 | -7.8
